Rows were chosen to be rich in hits. Some 4.8% of all compounds tested hit in one or more screens of this group.
USP1 inh = blocks the human USP1/UAF1 deubiquitinase complex. recombinant USP1/UAF1, Ub-Rhodamine cleavage fluorescence. Potency, µM (highest dose often 57.1 µM), usual class: inhibitors. 0.23% of 390,000 active. AID 743255; also: nearly all actives have a fitted effect of over 60% in size
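1 nM enzyme complex + cpd, 15 min RT; start with Ub-Rho 150nM final; kinetic fluorescence ex 480/em 540, 6 reads q60 s. Buffer 50mM HEPES pH 7.8, 0.5mM EDTA, 0.1 mg/ml BSA, 1mM TCEP, 0.01% Tween-20.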
ATXN2 expr inh = ATXN2 expression inhibition; Potency, µM (highest dose often 57 µM), most hits filed as inhibitors; AID 1745845; 0.72% of 360,000 active; HEK-293 ATXN2-luciferase reporter, luminescence, 24 h; also: nearly all actives have a fitted effect of over 55% in size
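qHTS (up to 57 uM final) was run with 24 h compound exposure of reporter cells at 37 °C. Each well was multiplexed: SteadyGlo luminescence measured ATXN2-luciferase expression after a fluorogenic Gly-Phe-AFC viability readout (25 uM final).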
IL1B secr inh = blocks inflammasome-driven IL-1 beta release; THP-1 LPS/ATP IL-1B secretion, AlphaLISA, 16 h; stronger effect = lower value; AID 743279; 4.7% of 360,000 active; activity change, % at 57.5 µM; in the data active = activity change below about -50%; inconclusive = mostly about -30% to -49%
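Secreted IL-1B measured by AlphaLISA bead assay after 16 h compound exposure of THP-1 cells; compounds (final up to 57.5 uM) added 1 h before LPS (250 ng/mL) and ATP (1.25 mM) stimulation; lower signal means less secretion.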
USP2a block = blocks human ubiquitin-specific protease USP2a | O75604 | USP2 core, Ub-CHOP2 coupled fluorogenic reporter, 485/531 | Potency, µM (series often up to 38.3 µM), usual class: inhibitors | 0.01% of 330,000 active | AID 463254
Target sequence (O75604 whole entry, looked up): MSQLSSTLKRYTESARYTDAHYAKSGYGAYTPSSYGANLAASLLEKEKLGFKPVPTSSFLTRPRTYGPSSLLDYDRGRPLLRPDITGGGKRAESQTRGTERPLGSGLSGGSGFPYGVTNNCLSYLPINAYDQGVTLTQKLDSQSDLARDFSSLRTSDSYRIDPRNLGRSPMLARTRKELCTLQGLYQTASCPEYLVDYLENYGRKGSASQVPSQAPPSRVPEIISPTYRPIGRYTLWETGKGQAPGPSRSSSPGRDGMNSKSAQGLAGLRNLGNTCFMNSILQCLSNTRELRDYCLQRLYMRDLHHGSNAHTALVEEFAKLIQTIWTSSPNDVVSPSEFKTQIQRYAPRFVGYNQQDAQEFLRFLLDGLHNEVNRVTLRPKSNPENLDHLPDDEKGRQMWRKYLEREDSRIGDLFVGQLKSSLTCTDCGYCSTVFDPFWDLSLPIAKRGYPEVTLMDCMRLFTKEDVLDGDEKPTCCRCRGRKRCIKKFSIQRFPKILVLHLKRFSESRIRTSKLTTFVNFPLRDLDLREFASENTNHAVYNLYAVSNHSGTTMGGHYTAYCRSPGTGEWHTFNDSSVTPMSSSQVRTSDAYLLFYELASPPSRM
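Cell-free coupled assay: 10nM USP2 core preincubated 30min RT with compound in Tris-HCl pH 8.0/CaCl2/CHAPS buffer, then 25nM Ub-CHOP2 and 25nM reporter substrate; fluorescence (Ex 485/Em 531) read after 60min RT, normalized to NEM inhibition, concentration-response curves fitted.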
S2 tox = reduces viability in counter-screen for ATXN expression inhibitors | S2 cells (HEK-293 line with an ATXN2-luciferase reporter) viability, CellTiter-Fluor protease fluorescence, 24 h | Potency, µM (titrated, usually from 56.7 µM), most hits filed as cytotoxic | 0.49% of 400,000 active | AID 651635; also: nearly all actives have a fitted effect of over 40% in size
Hits are given with their value; 0 = inactive; ? = inconclusive; - = not tested or not shown; ! = not active in a repeat; [ ] = remark or other dose. Unless noted, calls follow the shape of the dose curve; as a rule, active = well fitted curve in the direction sought with a large enough effect; inconclusive = small, poorly fitted or top-dose-only effect, or another doubt; inactive = no such curve, though single readings can be large; an effect the other way counts as inactive or inconclusive.

SMILES | USP1 inh | ATXN2 expr inh | IL1B secr inh | USP2a block | S2 tox
O=C(Nc1nc(-c2ccccc2)cs1)c1ccccc1NS(=O)(=O)c1ccc(F)cc1 | ? | ? | -50 | 0 | 0
CN(C)C(=O)CNC(=O)CN1C(=O)NC2(CCCc3sccc32)C1=O (centres undefined) | 0 | 0 | -64.7 | 0 | 0
O=C1C(=Cc2ccccc2[N+](=O)[O-])Cc2ccccc21 | 0 | - | -103 | - | ?
Brc1nnc2n1-c1ccccc1Sc1ccccc1-2 | 0 | 0 | ? | 0 | 0
O=C(Nc1ccc([N+](=O)[O-])cc1)Nc1nc(-c2ccc(Cl)s2)cs1 | 0 | 7.94µM | -98.5 | 0 | 14.1µM
CC1(C2CCN(Cc3c[nH]c4ccccc34)CC2)NC(=O)N(CCN2CCOCC2)C1=O (centres undefined) | - | - | - | - | 0
CCNc1nc(NCC)nc(N(C#N)CCOc2ccccc2)n1 | 0 | 0 | 0 | 0 | 0
CC(Oc1cccc(Cl)c1)C(=O)Nc1nc(-c2ccccn2)cs1 (centres undefined) | 0 | 0 | -101.5 | 0 | -
COc1cc(C(O)P(=O)(OC2CCCCC2)c2ccc(N(C)C)cc2)cc(OC)c1OC (centres undefined) | 0 | 0 | 0 | 0 | 0
OC(Cc1ccccc1Br)c1ncc(-c2cccc(C(F)(F)F)c2)[nH]1 (centres undefined) | - | ? | -61.4 | - | ?
Cc1ncc2c(c1CNC(=O)c1ccccc1F)CCN(C(=O)c1ccccc1-n1cccn1)C2 | - | - | - | - | 0
CCCCn1nnnc1C(c1cc2ccccc2o1)N1CCN(c2cc(C)nc3ccccc23)CC1 (centres undefined) | - | ? | 0 | - | 4.5µM
C=CC(=O)Nc1cccc(Nc2nc(N[C@H]3CC[C@H](N(C)C)CC3)nc3c2ncn3C(C)C)c1 | 0 | 1µM | 0 | - | 2µM
COc1cc(C2c3c(-c4cc(Cl)c(C)cc4O)n[nH]c3C(=O)N2Cc2cccnc2)ccc1O (centres undefined) | 0 | 0 | -59.3 | 0 | ?
CC1CN(CC(=O)N2CCN(Cc3nccn3C)CC2)Cc2cc(Cl)ccc2O1 (centres undefined) | - | - | - | - | 0
COc1ccc(/C=C/C(=O)OCC(=O)NC2CCCCCC2)cc1 | 0 | - | 0 | - | 0
CCc1ccc(OCCOCC(O)CN2CCN(Cc3ccc(Cl)cc3)CC2)cc1 (centres undefined) | 0 | 0 | -53 | 0 | 0
CCOC(=O)c1c(-c2ccccc2)oc2ccc(OCC(O)CN(C)C)cc12 (centres undefined) | 0 | 0 | -65 | 0 | ?
CC1Cc2cc(-c3csc(N)n3)ccc2O1 (centres undefined) | 0 | 0 | 0 | 0 | 0
O=Cc1cc([N+](=O)[O-])ccc1N1CCN(Cc2ccc3c(c2)OCO3)CC1 | 0 | 0 | -64 | 0 | 0
CCC(C)(C)c1ccc(OCCCC[n+]2ccccc2)c(C(C)(C)CC)c1 | 0 | ? | 0 | 0 | 0
O=C(c1cscn1)N1CCOc2ccc(CN3CCC(Oc4cccnc4)CC3)cc2C1 | - | - | - | - | 0
CCc1ccc([C@@H]2C[C@H]3[C@@H](CN2S(=O)(=O)c2ccc(C)cc2)C(=O)C[C@@H](c2ccc(Cl)cc2)N3S(=O)(=O)c2ccc(C)cc2)cc1 | - | 0 | 0 | - | 0
CC(=O)c1ccc(OCCCN2CCCCC2)cc1 | 0 | 0 | 0 | 0 | 0
COC1=C(N)C(=O)c2nc(C)ccc2C1=O | 7.1µM | 0 | 0 | - | ?
SMILES | USP1 inh | ATXN2 expr inh | IL1B secr inh | USP2a block | S2 tox
CC(C)n1c(SCC(=O)Nc2nc3ccccc3s2)nc2c1c(=O)n(C)c(=O)n2C | 0 | ? | -52 | - | 0
O=C(OCc1cc(=O)n2c(n1)sc1ccccc12)c1ccc(O)cc1 | 0 | 0 | 0 | 0 | 0
COCCNC(=O)c1ccc2c(c1)N(Cc1ccc(C(F)(F)F)cc1)C(=O)c1ccccc1S2 | ? | ? | - | - | 0
O=C1CCCc2cc(S(=O)(=O)N3CCCC(C(=O)NCc4ccc(Cl)cc4)C3)ccc2N1 (centres undefined) | 0 | 0 | - | - | 0
CCCCCCOC(=O)c1ccccc1NC(=O)/C=C/C(=O)O | 0 | 0 | -100 | 0 | ?
Cc1ccc(N(C(=O)c2sc(C)nc2C)C(C(=O)NCc2ccco2)c2ccccc2)cc1 (centres undefined) | 0 | 0 | -54 | 0 | 0
COc1ccc2c(c1)c(C1=C(c3c[nH]c4ccccc34)C(=O)NC1=O)cn2CCCN(C)C | - | 22µM | - | - | -
O=C(Cn1nc(CNc2ccc(Br)cc2)[n+]2c1CCCCC2)c1ccc([N+](=O)[O-])cc1 | 0 | 0 | -61 | 0 | 0
Cc1ccc(/C=C/C(=O)NN2CCN(C)CC2)cc1 | 0 | 0 | 0 | 0 | 0
O=C(O)COc1ccccc1/C=C1\C(=O)Nc2ccc(Br)cc21 | 0 | 0 | 0 | 0 | 0
Cc1cccc(-c2nc(NCCCN3CCOCC3)c3ccccc3n2)c1 | 0 | 0 | 0 | 0 | 0
O=C(Nc1ccc2nc(-c3ccccc3)[nH]c2c1)c1cccs1 | 0 | 0 | -64.5 | 0 | 0
Cc1cnc(-n2ncc(C(=O)N[C@H]3CCCCNC3=O)c2C2CC2)nc1-c1cccs1 | - | - | - | - | 0
COc1ccc(N2C(=O)[C@H]3[C@@H](C2=O)C2c4ccccc4C=NN2[C@H]3C(=O)C(C)(C)C)cc1 (some centres undefined) | 0 | 0 | 0 | 0 | 0
O=C(NCc1ccc2c(c1)OCO2)c1nc(Cn2cc(Br)cn2)no1 | ? | 0 | 0 | 0 | 0
Cc1nc(SCCC(=O)O)c2cc(-c3ccccc3)sc2n1 | 0 | 2µM | 0 | 0 | 0
Cc1ccc(NC(=O)c2cc(S(=O)(=O)NCCC3=CCCCC3)ccc2F)cc1F | 0 | ? | -77 | 0 | ?
Cc1oc2ncn(C)c(=O)c2c1C(=O)NCc1ccccc1 | 0 | 0 | - | - | 0
COc1cc(/C=C2/C(=O)NN(c3ccc(C)c(Cl)c3)C2=O)cc([N+](=O)[O-])c1O | ? | - | 0 | 0 | 0
CC(=O)c1ccc(N2CCN(S(=O)(=O)c3ccc(-c4coc(C)n4)cc3)CC2)cc1 | ? | 0 | - | - | 0
O=C1Nc2ccc([N+](=O)[O-])cc2OC1CCN1CCN(Cc2ccc3c(c2)OCO3)CC1 (centres undefined) | 0 | 0 | -51 | 0 | 0
CN(C)c1ccc(-n2cccc2/C=C/[N+](=O)[O-])cc1 | 0 | ? | -101 | 0 | 30µM
Cc1ccc(CN2CC(C(=O)N3CCN(c4ccccc4Cl)CC3)CC2=O)cc1 (centres undefined) | 0 | 0 | -58.2 | 0 | ?
CC(=O)N(CC(O)CO)c1c(I)c(C(=O)NCCO)c(I)c(C(=O)NCC(O)CO)c1I (centres undefined) | - | 0 | - | - | 0
COc1cccc(C(=O)NC(C)c2cccc3ccccc23)c1OC (centres undefined) | 0 | 0 | -65.1 | 0 | 0
SMILES | USP1 inh | ATXN2 expr inh | IL1B secr inh | USP2a block | S2 tox
CCN(CC)S(=O)(=O)c1ccc(NC(=O)Nc2cccc(C(F)(F)F)c2)cc1 | 0 | 20µM | -89 | 0 | ?
N#CCSc1nnc(SCC#N)s1 | 0 | 0 | -71 | 0 | 0
O=C(CSc1ccccn1)Nc1ccc(NC(=O)CSc2ccccn2)cc1 | 0 | 0 | 0 | 0 | 0
O=C1CC(C(=O)N2CCN(Cc3ccccc3)CC2)CN1Cc1ccccc1 (centres undefined) | 0 | 0 | 0 | 0 | 0
CCOC(=O)C1(CCOc2ccccc2)CCN(Cc2ccc(O)c(OCC)c2)CC1 | 0 | 0 | -89 | 0 | 0
S=C(Nc1ccc(Cl)c(Cl)c1)N1CCCC1 | 0 | 0 | 0 | 0 | 0
COc1cc(/C=C2/CC/C(=C/c3ccc(O)c(OC)c3)C2=O)ccc1O | 0 | 0 | 0 | 0 | 0
O=C(N[C@@H]1c2ccccc2C2(CCN(C(=O)c3ccc4c(c3)OCCO4)CC2)[C@H]1O)c1cccnc1 | - | - | - | - | 0
COc1cc(=O)n2c(c1C(=O)NC(C)c1ccco1)CCN(Cc1cc3ccccc3o1)CC2 (centres undefined) | - | - | - | - | 0
COc1ccc(NC(=O)/C(C#N)=C/c2c(C)nn(-c3ccc(F)cc3)c2Cl)cc1Cl | 0 | 0 | -55 | 0 | 0

Assay outcomes as filed in PubChem BioAssay.
